Experimental data reported in PubChem BioAssay AID1619 (SRMLSC, 2009).
In all, about 220,000 compounds went through this assay and about 830 (0.38%) were called active.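 Rule for the calls: active = compound inhibiting the enzyme by more than half at any dose during confirmatory dose-response retesting; inconclusive = strong single-dose inhibitors picked by rank but not retested; inactive = the rest.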 These entries were drawn from the full list. Entries with a potency or affinity are not part of this list.

Each compound was assayed against Leucine aminopeptidase (Plasmodium falciparum (isolate 3D7)) (UniProt Q8IL11) (assay: P. falciparum M17LAP inhibitors, primary screen, biochemical, fluorogenic H-Leu-NHMec substrate, 1536-well (AID 1619;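 note: plate controls were full reaction with DMSO carrier for no effect and no enzyme background for full effect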)). Conditions: recombinant M17LAP, H-Leu-NHMec fluorogenic kinetic assay; at 30 µM; stronger effect = higher value.
Leucine aminopeptidase (Plasmodium falciparum (isolate 3D7)), sequence (Q8IL11 whole entry, looked up): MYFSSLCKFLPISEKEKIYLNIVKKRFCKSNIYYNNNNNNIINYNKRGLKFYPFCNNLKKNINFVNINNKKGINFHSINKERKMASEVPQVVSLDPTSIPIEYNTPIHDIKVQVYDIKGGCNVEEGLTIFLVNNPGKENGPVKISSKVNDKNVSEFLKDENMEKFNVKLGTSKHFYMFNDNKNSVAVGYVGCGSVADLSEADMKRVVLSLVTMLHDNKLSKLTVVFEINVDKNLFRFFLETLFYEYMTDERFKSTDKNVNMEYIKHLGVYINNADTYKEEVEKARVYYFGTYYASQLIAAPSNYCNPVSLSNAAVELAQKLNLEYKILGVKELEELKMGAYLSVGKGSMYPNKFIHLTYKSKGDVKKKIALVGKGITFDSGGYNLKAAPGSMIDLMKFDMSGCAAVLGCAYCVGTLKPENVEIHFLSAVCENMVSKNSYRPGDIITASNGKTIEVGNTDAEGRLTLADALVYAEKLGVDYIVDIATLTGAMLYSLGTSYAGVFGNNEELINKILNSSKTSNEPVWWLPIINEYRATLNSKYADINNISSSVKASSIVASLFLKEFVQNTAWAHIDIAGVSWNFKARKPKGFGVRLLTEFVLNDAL

inhibition, inactive:
CC(OC(=O)c1cn(-c2ccccc2)nc1-c1cccnc1)C(N)=O (stereo unspecified) 1.32%
O=C(COC(=O)c1ccc(S(=O)(=O)NCc2ccco2)cc1)Nc1ncc(Cl)cc1Cl -2.24%
N/C(Cc1ccc(Cl)cc1Cl)=N\OC(=O)c1ccccc1 0.73%
COc1ccc(OCc2cccc(C(=O)O)c2)cc1 53.7%
CCOc1ccc(OCc2cccc(C(=O)N(CC)CC)c2)cc1 -4.73%
O=C(Nc1ccc(C(=O)O)cc1)/C(=C\c1ccco1)NC(=O)c1ccccc1 45.7%
CN(C(=O)CSCC(=O)O)C1CCCCC1 -10.4%
CCOC(=O)/C(N=Nc1ccc(Cl)cc1)=C(/O)c1ccc([N+](=O)[O-])cc1 3.08%
Nc1[nH]ncc1-c1ccccc1 -3.57%
Nc1[nH]ncc1-c1ccc(F)cc1 55.5%
COC(=O)c1cc(C(=O)OC)n(Cc2ccc(Br)cc2)n1 -9.56%
CC(=O)c1c(C)[n+]([O-])c2ccc3c(non3O)c12 10.2%
CC[n+]1ccccc1/C=C/c1ccc(N(C)C)cc1 56.5%
CN(C)c1ccc(/C=C/c2ccc3c4ccccc4ccc3[n+]2-c2ccccc2)cc1 13.1%
C[n+]1c(/C=C/c2ccc3c(c2)OCO3)ccc2ccccc21 0.47%
CC[n+]1ccc(/C=C/c2ccc(N(C)C)cc2)c2ccccc21 50.7%
C=CC(C)(C)c1cc2cc3ccoc3cc2oc1=O 3.93%
Cc1nc(C)c(-c2ccn(S(=O)(=O)c3ccc(Cl)cc3)n2)o1 -15.8%
COC(=O)c1ccc(COc2ccc(C)cc2[N+](=O)[O-])o1 5.81%
Cc1ccc(OCc2ccc(C(=O)NN)o2)c([N+](=O)[O-])c1 -2.38%
CCN1CCN(CCn2c(=S)[nH]c3cc4c(cc3c2=O)OCO4)CC1 10.8%
COc1ccc(C2CCN(CC(=O)N(C)C)CC2O)cc1 (stereo unspecified) -0.46%
Cc1ccccc1NC(=O)COC(=O)c1c[nH]c(=O)[nH]c1=O -3.99%
CN(c1ccccc1C(=O)N1CCN(c2cccc(Cl)c2)CC1)S(C)(=O)=O -10.5%
O=C1CC(=O)C(n2cncn2)C(c2cccc(Cl)c2)C1 (stereo unspecified) -45.4%
O=C1CC(=O)C(n2cncn2)C(c2ccc(Cl)cc2)C1 (stereo unspecified) 41.7%
NC(=O)COc1ccccc1/C=C1/SC(=O)N(CC(=O)N2CCc3ccccc3C2)C1=O -2.36%
COc1cccc(/C=C2/SC(=O)N(C)C2=O)c1OCc1ccc(C(=O)O)cc1 25.1%
COC(=O)COc1ccc(/C=C2/SC(=O)N(CC(=O)N3CCCC3)C2=O)cc1Br 14.7%
COc1cc(/C=C2\SC(=Nc3ccc(F)cc3)N(c3ccc(F)cc3)C2=O)ccc1OCC(=O)O 38.3%
CCOc1cc(/C=C2\SC(=Nc3ccc(F)cc3)N(c3ccc(F)cc3)C2=O)ccc1OCC(=O)O 42.8%
CCOc1ccc(C(=O)NCC(=O)N2CCc3ccccc3C2)cc1OCC -4.26%
CCOc1c(Br)cc(/C=C2/SC(=O)N(CC(=O)N3CCCC3)C2=O)cc1OC -3.92%
COC(=O)COc1cc(Br)c(/C=C2/SC(=O)N(CC(=O)N3CCCC3)C2=O)cc1OC 26.7%
COC(=O)c1cccc(NC(=O)Cc2nc(-c3ccccc3)sc2-c2ccc(C)cc2)c1 1.12%
COc1ccc(CN2CCN(C)CC2)cc1OCc1ccccc1 -2.4%
Cc1ccc(C(=O)N2CCSC2=S)cc1 8.96%
CCc1nc(Sc2nc(C)cc(C)n2)c2oc3ccccc3c2n1 -4.31%
CCOC(=O)c1ccc(S(=O)(=O)NNC(=O)COc2ccccc2C)cc1 -5.37%
O=C(CSc1nnc(CN2CCCCCC2=O)n1-c1ccccn1)NCC(F)(F)F -5.65%
C/C(=C\c1ccccc1)CN1CCC(C(=O)N2CCC(C)CC2)CC1 1.41%
COCCSc1nnc(NC(=O)c2ccc([N+](=O)[O-])cc2)s1 -6.15%
COCc1nnc(NC(=O)c2cc(C(=O)OC)cc([N+](=O)[O-])c2)s1 6.44%
CCc1nn(-c2ccccc2)c(N)c1-c1ccc(OC)c(OC)c1 1.87%
COC(=O)c1ccc(/C=C/c2ccc3cccc(OC)c3n2)cc1 0.52%
COc1cc(/C=C/c2ccc3cccc([N+](=O)[O-])c3n2)ccc1OCC(=O)O 20.7%
O=[N+]([O-])c1ccc(/C=C/c2ccc3cccc([N+](=O)[O-])c3n2)cc1 -6.24%
CSc1ccc(/C=C/c2ccc3cccc(O)c3n2)cc1 14.9%
CCCn1nnc(NC(=O)c2ccco2)n1 -183%
CCC(C)n1c(SCC(=O)NC(=O)Nc2ccc3c(c2)OCCO3)nc2ccccc2c1=O (stereo unspecified) -1.6%
CCOC(=O)c1cn2nc(Oc3ccc(OC)cc3)ccc2n1 9.2%
CCCCCOC(=O)NC1CCS(=O)(=O)C1 (stereo unspecified) -3.96%
CCOC(=O)C1(CCSC)NC(c2ccco2)C2C(=O)N(CC)C(=O)C21 (stereo unspecified) 5.79%
CC(C)C(=O)NCCc1c[nH]c2ccccc12 3.48%
CCC(=O)NCCc1c[nH]c2ccccc12 -4.01%
CSc1n[nH]c(=O)n1-c1ccc(Cl)cc1 -4.84%
Cc1sc(NC(=O)c2ccc(Cl)s2)c(C(N)=O)c1C -3.24%
O=[N+]([O-])c1ccc(Sc2ccccc2)nc1 -3.15%
O=[N+]([O-])c1ccc(Sc2ccccn2)nc1 6.7%
Cc1ccc2oc(=O)c3cnn(CC(=O)NCCc4ccsc4)c3c2c1 11.8%
CCOC(=O)Cn1nnnc1CN(Cc1ccc(OC)cc1)Cc1cc2cc(CC)ccc2[nH]c1=O 7.13%
CCc1cccc2c(=O)c(C(=O)N3CCCCCC3)c[nH]c12 3.21%
CCN1CCc2c(OCC(=O)N3CCCc4ccccc43)cccc2C1=O 0.37%
CCc1ccc(-c2c(C)sc(NC(C)=O)c2C(N)=O)cc1 41.9%
CC(C)=C1C2CCC1C(C(=O)Nc1sc(C)c(-c3ccc(C(C)C)cc3)c1C(N)=O)C2C(=O)O (stereo unspecified) -4%
COC(=O)c1c(NC(=O)/C=C/C(=O)O)sc(C)c1-c1ccc(C(C)C)cc1 15.5%
CCc1c(C)sc(NC(=O)C2CCCCC2C(=O)O)c1C(N)=O (stereo unspecified) 50.6%
Cc1sc(NC(=O)CCC(=O)O)c(C(N)=O)c1-c1ccccc1 18%
Cc1sc(NC(=O)/C=C/C(=O)O)c(C(N)=O)c1-c1ccc(C(C)(C)C)cc1 21.9%
Cc1sc(NC(=O)C2C3CCC(C3)C2C(=O)O)c(C(N)=O)c1-c1ccc(C(C)(C)C)cc1 (stereo unspecified) 39.7%
Cc1sc(NC(=O)C2CCCCC2C(=O)O)c(C(N)=O)c1C (stereo unspecified) 45%
COc1ccccc1-c1n[nH]c(=S)n1N -6.79%
COC(=O)/C(=C/c1ccccc1)NC(=O)c1ccco1 0.48%
COC(=O)c1ccc(CN2CCN(Cc3ccc(F)cc3)C(CCO)C2)cc1 (stereo unspecified) -9.03%
Cc1ccc(NC(=O)C(CC(C)C)NC(=O)C2CCC(C)CC2)nc1 (stereo unspecified) -1.65%
CC(C)NC(=O)COC(=O)c1ccc(Cl)c(S(=O)(=O)N2CCCC2)c1 4.58%
Cc1ccc2cc(CCNC(=O)c3ccco3)c(=O)[nH]c2c1C -13.9%
O=C(CCC(=O)NNC(=O)COc1ccccc1)NCc1ccccc1 -10.8%
CC(=O)C1=C(O)C(=O)N(CCCO)C1c1ccccc1 (stereo unspecified) 27.1%
O=C(c1ccc(S(=O)(=O)N2CCCCC2)cc1)N(c1ccccn1)C1CCCCC1 0.89%
O=[N+]([O-])c1ccc(N2CCCC2)cc1NC(c1ccccc1)c1ccccc1 8.49%
CCOc1ccc(NC(=O)C(=O)N/N=C\c2ccc(CNS(=O)(=O)c3ccccc3)o2)cc1 0.49%
O=C1CCCC(O)=C1N=Nc1cccc(C(=O)O)c1 46.3%
O=Cc1cc(N=Nc2ccccc2Cl)ccc1O 40.2%
CCCCCNC(=O)c1ccc2c(=O)[nH]c3c(C(=O)NCC4CCCO4)sc(=S)n3c2c1 (stereo unspecified) 53.8%
O=C(NCc1ccccc1)c1sc(=S)n2c1[nH]c(=O)c1ccccc12 27.9%
Cc1ccc(CNC(=O)c2ccc3c(=O)[nH]c4c(C(=O)NCC5CCCO5)sc(=S)n4c3c2)cc1 (stereo unspecified) 1.99%
O=C(NC1CCCCC1)c1sc(=S)n2c1[nH]c(=O)c1ccccc12 24.2%
Cc1ccc(Nc2nc(N)nc(CSc3nnc(-c4ccncc4)o3)n2)cc1 -3.96%
O=c1cc(C(Cl)(Cl)Cl)oc2c1ccc1ccccc12 -3.47%
CC(=O)C1=C(O)C(=O)N(c2ccc(S(N)(=O)=O)cc2)C1c1ccc([N+](=O)[O-])cc1 (stereo unspecified) 23%
Cc1ccc(N2CC(=O)Nc3c(oc4nc(-c5ccccc5)cc(C)c34)C2=O)cc1 -16.6%
CCOC(=O)CSc1[nH]c(=O)cc(C)c1C#N 17%
COC(=O)CSc1[nH]c(=O)cc(C)c1C#N 0.03%
Cc1cc(=O)[nH]c(SCC(=O)O)c1C#N 2.48%
Cc1cc(=O)[nH]c(SCC(=O)c2ccccc2)c1C#N 16.9%
